In all, about 5,500 compounds went through this assay and about 2,000 (36%) were called active. About 18% were inconclusive and are not listed. No stated cut-off is given here; in the data, active means normalized growth mostly below about 0.91 (no sharp cut-off); inconclusive means no clear call, values can overlap the other calls; inactive means mostly above about 0.92. Some of the results follow.
Test: chemical genetic growth profiling, strain panel (AID 1159580);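 further: tested at 20 µM; growth read once vehicle control cultures reached saturation at 30 °C; 1 = growth at the plate median or of vehicle wells; lower values mean less growth of the strain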
Conditions: S. cerevisiae deletion strains, growth OD
[1] = locus YAL040C, strain CLN3, active compounds read low
[2] = locus YCL061C, strain MRC1 (second series), active compounds read low
[3] = locus YDR363W, strain ESC2, active compounds read low
[4] = locus YER002W, strain NOP16, active compounds read low
[5] = locus YMR263W, strain SAP30, active compounds read low
[6] = locus YNL175C, strain NOP13, active compounds read low
[7] = locus YNL224C, strain SQS1, active compounds read low
[8] = locus YNL322C, strain KRE1, active compounds read low
[9] = locus YOR083W, strain WHI5 (second series), active compounds read low
[10] = locus YPL055C, strain LGE1, active compounds read low
[11] = locus YPL241C, strain CIN2, active compounds read low

Measured: normalized growth

CN=C(NC#N)Nc1ccc(C2=NNC(=O)CC2C)cc1 (stereo not given)
inactive: [1] 1.08 | [2] 0.999 | locus YDR150W, strain NUM1, active compounds read low 1.01 | [3] 1.01 | [4] 0.986 | locus YGR078C, strain PAC10, active compounds read low 1 | [5] 1 | locus YMR307W, strain GAS1, active compounds read low 1 | locus YNL128W, strain TEP1, active compounds read low 1 | [6] 0.995 | locus YNL197C, strain WHI3, active compounds read low 0.994 | [7] 0.994 | [8] 0.986 | [9] 1 | [10] 0.996 | [11] 0.998

Cc1o[nH]c(=O)c1CC(N)C(=O)O (stereo not given)
inactive: locus YAL013W, strain DEP1, active compounds read low 0.998 | [1] 1 | [2] 1 | [3] 1.01 | [4] 0.997 | locus YGR229C, strain SMI1, active compounds read low 0.995 | [5] 0.999 | locus YNL153C, strain GIM3, active compounds read low 0.989 | [6] 1 | [7] 1.01 | [8] 1.01 | [9] 0.982 | [10] 1 | [11] 1.01

COC1CC2CCC(C)C(O)(O2)C(=O)C(=O)N2CCCCC2C(=O)OC(C(C)CC2CCC(O)C(OC)C2)CC(=O)C(C)/C=C(\C)C(O)C(OC)C(=O)C(C)CC(C)/C=C/C=C/C=C/1C (stereo not given)
active: locus YAL021C, strain ccr4, active compounds read low 0.0589 | locus YAL026C, strain drs2, active compounds read low 0.0607 | locus YAL030W, strain snc1, active compounds read low 0.057 | locus YBL061C, strain skt5, active compounds read low 0.0636 | locus YBR009C, strain hhf1, active compounds read low 0.0589 | locus YBR023C, strain chs3, active compounds read low 0.0647 | locus YBR171W, strain sec66, active compounds read low 0.0879 | locus YBR231C, strain swc5, active compounds read low 0.0671 | locus YBR279W, strain paf1, active compounds read low 0.061 | locus YCL011C, strain gbp2, active compounds read low 0.0563 | locus YCL016C, strain dcc1, active compounds read low 0.064 | locus YCL061C, strain MRC1, active compounds read low 0.0664 | locus YCL069W, strain vba3, active compounds read low 0.0634 | locus YCR088W, strain abp1, active compounds read low 0.0633 | locus YDL005C, strain med2, active compounds read low 0.105 | locus YDL040C, strain nat1, active compounds read low 0.062 | locus YDR001C, strain nth1, active compounds read low 0.062 | locus YDR069C, strain doa4, active compounds read low 0.0638 | locus YDR137W, strain rgp1, active compounds read low 0.108 | locus YDR159W, strain sac3, active compounds read low 0.0822 | locus YDR195W, strain ref2 0.107 | locus YDR297W, strain sur2, active compounds read low 0.0574 | locus YDR334W, strain swr1, active compounds read low 0.0661 | locus YDR335W, strain msn5, active compounds read low 0.0641 | locus YDR392W, strain spt3, active compounds read low 0.0747 | locus YEL003W, strain gim4, active compounds read low 0.0561 | locus YEL037C, strain rad23, active compounds read low 0.06 | locus YEL061C, strain CIN8 (second series), active compounds read low 0.0638 | locus YER015W, strain faa2, active compounds read low 0.063 | locus YER016W, strain bim1, active compounds read low 0.0636 | locus YER111C, strain swi4, active compounds read low 0.0777 | locus YER155C, strain BEM2 (second series), active compounds read low 0.0886 | locus YFR010W, strain ubp6, active compounds read low 0.0722 | locus YGL167C, strain pmr1, active compounds read low 0.106 | locus YGL173C, strain kem1, active compounds read low 0.0674 | locus YGL227W, strain vid30, active compounds read low 0.0637 | locus YGL240W, strain doc1, active compounds read low 0.0777 | locus YGL253W, strain hxk2, active compounds read low 0.0553 | locus YHR013C, strain ard1, active compounds read low 0.0984 | locus YHR027C, strain rpn1, active compounds read low 0.0663 | locus YHR030C, strain SLT2, active compounds read low 0.0959 | locus YHR079C, strain IRE1, active compounds read low 0.1 | locus YHR142W, strain chs7, active compounds read low 0.0702 | locus YJL092W, strain hpr5, active compounds read low 0.0602 | locus YJL095W, strain BCK1 (second series), active compounds read low 0.0568 | locus YJL095W, strain BCK1, active compounds read low 0.0941 | locus YJL115W, strain asf1, active compounds read low 0.0785 | locus YJL129C, strain trk1, active compounds read low 0.083 | locus YJL154C, strain vps35, active compounds read low 0.0627 | locus YJL164C, strain tpk1, active compounds read low 0.0565 | locus YJL166W, strain qcr8, active compounds read low 0.0582 | locus YJL187C, strain SWE1, active compounds read low 0.0583 | locus YJR066W, strain TOR1, active compounds read low 0.00105 | locus YKL160W, strain elf1, active compounds read low 0.0628 | locus YKR026C, strain gcn3, active compounds read low 0.0857 | locus YKR091W, strain srl3, active compounds read low 0.063 | locus YLL001W, strain dnm1, active compounds read low 0.0594 | locus YLL026W, active compounds read low 0.0565 | locus YLL041C, strain sdh2, active compounds read low 0.0584 | locus YLR027C, strain aat2, active compounds read low 0.056 | locus YLR113W, strain HOG1, active compounds read low 0.116 | locus YLR221C, strain rsa3, active compounds read low 0.0587 | locus YLR258W, strain gsy2, active compounds read low 0.0578 | locus YLR262C, strain YPT6 (second series), active compounds read low 0.0827 | locus YLR320W, strain mms22, active compounds read low 0.0745 | locus YLR342W, strain FKS1, active compounds read low 0.0654 | locus YLR357W, strain rsc2, active compounds read low 0.123 | locus YLR370C, strain arc18, active compounds read low 0.0626 | locus YLR384C, strain iki3, active compounds read low 0.0638 | locus YML120C, strain ndi1, active compounds read low 0.0575 | locus YMR058W, strain fet3, active compounds read low 0.0611 | locus YMR125W, strain sto1, active compounds read low 0.0751 | locus YMR129W, active compounds read low 0.0593 | locus YMR205C, strain PFK2, active compounds read low 0.077 | locus YMR231W, strain pep5, active compounds read low 0.0735 | locus YNL071W, strain lat1, active compounds read low 0.0603 | locus YNL183C, strain NPR1, active compounds read low 0.00606 | locus YNL209W, strain ssb2, active compounds read low 0.0636 | locus YNL248C, strain rpa49, active compounds read low 0.0637 | locus YNL322C, strain KRE1 (second series), active compounds read low 0.0917 | locus YNR049C, strain mso1, active compounds read low 0.0601 | locus YOR001W, strain rrp6, active compounds read low 0.0618 | locus YOR070C, strain gyp1, active compounds read low 0.0602 | locus YOR080W, strain dia2, active compounds read low 0.0718 | locus YOR083W, strain WHI5, active compounds read low 0.0613 | locus YOR106W, strain vam3, active compounds read low 0.0579 | locus YOR231W, strain MKK1, active compounds read low 0.101 | locus YOR265W, strain rbl2, active compounds read low 0.062 | locus YOR270C, strain vph1, active compounds read low 0.0796 | locus YOR290C, strain snf2, active compounds read low 0.0616 | locus YPL051W, strain arl3, active compounds read low 0.0737 | locus YPL078C, strain atp4, active compounds read low 0.0674 | locus YPL106C, strain sse1, active compounds read low 0.0858 | locus YPL240C, strain hsp82, active compounds read low 0.0583 | locus YPL256C, strain CLN2, active compounds read low 0.117
